# Assay results from the supplement of paper PMC3334620.
# The full ranking holds about 33,000 sequences; the median of “E-score (-0.5 to 0.5)” is about -0.0059, and the highest 2% start at about 0.26. The entries come from a sample that favours the highest values as a whole.
# Target: T1, Cin5 (UniProt P40917)
# T1 sequence: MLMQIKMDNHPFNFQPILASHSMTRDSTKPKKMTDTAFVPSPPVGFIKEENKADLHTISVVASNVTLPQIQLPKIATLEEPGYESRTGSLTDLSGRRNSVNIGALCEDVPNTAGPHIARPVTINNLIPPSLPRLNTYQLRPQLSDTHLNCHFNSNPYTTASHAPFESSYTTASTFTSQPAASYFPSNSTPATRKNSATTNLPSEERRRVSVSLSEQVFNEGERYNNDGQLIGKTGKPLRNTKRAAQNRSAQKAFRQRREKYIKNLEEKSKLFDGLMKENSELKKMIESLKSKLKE
# Experiment: PBM E-score (8-mer binding enrichment) (E-score (-0.5 to 0.5)); higher = stronger / more preferred TF binding
# Details: protein concentration: 100 nM; construct: GST-full length
# Method: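 Universal 'all 10-mer' protein binding microarrays (Agilent AMADID 015681) probed with GST-tagged S. cerevisiae TFs (full-length or DBD) made by in vitro transcription/translation (PURExpress), about 100-200 nM. Bound TF was detected with fluorescent anti-GST. Each ungapped 8-mer (which stands for itself and its reverse complement) is scored by the PBM enrichment score (E-score), a modified Wilcoxon-Mann-Whitney statistic from -0.5 to +0.5, computed with the Universal PBM Analysis Suite. Scale: above 0.35 generally sequence-specific binding.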
row,Sequence,PBM E-score
1,CCCGATAA,-0.0584
2,CGGTAATA,0.181
3,GCATAATA,0.235
4,ACTTCCCG,-0.0152
5,TACTGCCA,0.0854
6,AGATTGAA,0.0552
7,CCTTCCAG,-0.127
8,ATAATCAC,0.233
9,ATACTGTC,0.208
10,GGATCAGA,-0.042
11,CTTCCAAA,0.0243
12,GTGCCAGA,-0.293
13,GCAATGCA,-0.053
14,TCAATGAA,0.159
15,GGGAATCA,-0.0779
16,ATGATTAC,0.362
17,CGACTGGA,-0.167
18,GCAGTACC,-0.0675
19,AACTGGGA,-0.0428
20,GTTTGGTA,0.296
21,AATTATTA,0.242
22,ACAGCGAA,-0.00314
23,CAATCCTC,-0.129
24,GGAAGTCA,0.0165
25,ATATCGAT,0.265

row,Sequence,PBM E-score
1,CGGAATGA,0.146
2,ATGATTAA,0.256
3,CCAGTTAA,0.134
4,GGCCTGGA,-0.317
5,ATTGCGTA,0.287
6,ATTACCTC,0.142
7,CTGTGATA,0.0273
8,TATCTCCA,0.112
9,CAAGACCA,-0.0752
10,AGGTATAT,0.193
11,GCGCGCGA,0.104
12,AGATATTA,0.168
13,AGATATGG,0.26
14,ATGTGATA,0.266
15,AAGGGTAC,-0.137
16,CTCGTAAG,0.304
17,ATTAAATG,0.245
18,CACGCGAC,-0.0294
19,ACTTATCA,0.0834
20,CGAACAAA,0.272
21,AGTATAAG,0.239
22,GCCCATCA,-0.115
23,GATATTAC,0.315
24,CCCAGTAA,0.0641
25,AATGTCAA,0.176

row,Sequence,PBM E-score
1,GAACGTAA,0.297
2,ATTATGCC,0.15
3,CGCCAAGC,-0.235
4,CATTATAC,0.287
5,GTACGCAA,-0.0571
6,TGCTTACA,0.305
7,CGAAGATA,0.266
8,AAGTAACA,0.316
9,ATACTGAC,0.192
10,GATTGGAA,-0.0265
11,AATAATCG,0.247
12,AACGCACT,-0.037
13,CATAAAGA,0.104
14,GTTGATGA,0.154
15,GTGCTAAA,0.00722
16,GAGTATCA,-0.0396
17,ACTGCCAC,-0.012
18,AAGAAAAT,0.159
19,CCAGCAAG,-0.182
20,ACCACAAG,-0.117
21,GAGGGGGA,-0.324
22,GATGACAC,0.0142
23,AATCATAC,0.206
24,ACATATTG,0.0935
25,GCAAAGTA,0.175

row,Sequence,PBM E-score
1,AATTATGA,0.257
2,AACCCCTT,-0.0504
3,ACGTCGAT,0.105
4,GAGTATTA,0.178
5,CCCACCCG,0.293
6,ACGGTGGA,-0.285
7,CTGCTGAA,-0.212
8,ATAATACA,0.35
9,ATACCTAT,0.176
10,ATAAGCGG,0.206
11,CCTTGTTA,-0.0571
12,TAACGTAA,0.415
13,CCCAGGCC,-0.308
14,CAAAGACG,-0.0507
15,CATGGTAA,0.0768
16,ATTACCAG,0.18
17,CAACTATC,0.0334
18,ATAACCAG,0.0194
19,ATGTGAGC,-0.0106
20,AAATCCAG,0.13
21,CACTGAAC,0.0413
22,GTTGTTAA,0.284
23,GGGACATA,0.0818
24,ATGCGCAC,0.0881
25,CTAAGCCA,-0.074

row,Sequence,PBM E-score
1,CAGCGTAA,0.0543
2,GAATATAA,0.112
3,AAGAGAAG,-0.0313
4,CTAAGCTA,0.162
5,GTATCAGA,-0.0398
6,GGCGGGTA,-0.194
7,CTAACCAA,0.0775
8,ATAAGCAA,0.349
9,GTGCATCA,0.00241
10,ATATAACC,0.188
11,ATAATTAG,0.241
12,AAACAATT,0.154
13,CTACTAAA,-0.0525
14,GGCTGAGA,-0.0327
15,CCGCTTAA,0.103
16,GAGGTTAA,-0.0963
17,AACCGAAC,-0.0782
18,GGAAACTA,-0.105
19,ATTAGGTA,0.271
20,ATTGTTAG,0.109
21,AACCCTGC,-0.0766
22,ATATAAGA,0.301
23,ATTTCTCG,0.313
24,ACTAAACA,0.258
25,GCCTTACA,-0.253

row,Sequence,PBM E-score
1,GATTATCC,0.0776
2,TAGTAATA,0.27
3,AGATGATC,0.119
4,CCTGGGAG,-0.176
5,ATTAATCG,0.228
6,ACCATTGG,0.0343
7,GATTTCGA,0.11
8,ATTACAAT,0.153
9,ATGTAATC,0.383
10,AAGAGAAA,-0.0461
11,GCCAAGGA,-0.199
12,GTTCGTAA,0.153
13,GTTATAAA,0.198
14,GAAATGTA,0.143
15,CTTATTTC,0.238
16,CGTTCAAC,0.0923
17,CATACTGA,0.155
18,AAAGTGAA,0.258
19,GGTAAGTA,-0.00023
20,GTGTTGAA,0.0739
21,CAGCTTAA,0.0109
22,AATTAATG,0.221
23,CTTAATGA,0.0487
24,CATATAAG,0.0464
25,ATTTTATA,0.272

row,Sequence,PBM E-score
1,AAGATATC,0.207
2,GCAATACC,0.0147
3,CGATCACG,0.117
4,CCCCGGTC,-0.2
5,ATTTTCCC,0.0377
6,ATCCCTAA,-0.19
7,AATATTGA,0.172
8,CAGCGGAA,0.0943
9,CGGCTTAG,-0.0489
10,CTGTAAGC,0.0794
11,AATCATCA,0.229
12,CGCCATCA,-0.202
13,AGCCACCT,-0.192
14,ATTAACAC,0.271
15,ATTGATTA,0.317
16,AATAATTA,0.35
17,ACAAGACT,-0.039
18,CCACTTAC,0.303
19,GACAGCTC,-0.237
20,CTTACATC,0.213
21,AACATTAA,0.114
22,ATGCATTC,0.163
